# This is a sample that favours compounds with a hit; in the whole collection about 4.8% have one here.
# SKKanGAS inh – S. pyogenes SKKanGAS growth inhibitors in kanamycin, primary screen, streptokinase expression inhibitor project, SKKanGAS strain, BacTiter-Glo luminescence; 6 h; inhibition, % at 7.5 µM; 1.3% of 300,000 active; AID 1662, 2009;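 active means mean replicate score, as percent of positive control median, at least 50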;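 further: strain carries kanamycin resistance gene driven by streptokinase promoter and grows in 40 µg/ml kanamycin; loss of luminescence reflects streptokinase promoter inhibition or plain growth inhibition; 0% = median of DMSO wells and 100% = positive control at its reference dose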
# NALP1 yeast inh – NALP1 inflammasome inhibitors in reconstituted yeast, colorimetric, S. cerevisiae, triplicate retest; S. cerevisiae NALP1/ASC/caspase-1 growth, X-gal OD620, 72 h; inhibition, % at 10 µM; 0.61% of 280,000 active; in the data active means inhibition mostly above about 24%, no sharp cut-off; inactive means mostly below about 32%
# tim10-1 inh – growth inhibitors of tim10-1 mutant yeast, primary screen, luminescence, uHTS. S. cerevisiae tim10-1 ts strain growth, BacTiter-Glo, 24 h. inhibition, % at 20 µM. 2.2% of 330,000 active. AID 463190, 2010;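 active means inhibition of at least 40%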;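 further: mutant grown at 25 °C; 0% = DMSO wells with yeast and 100% = wells holding no yeast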
# TIM10 inh – growth inhibitors of isogenic TIM10 control yeast, primary screen, counter-screen for tim10-1 yeast inhibitor project, luminescence, uHTS. AID 463195, 2010. S. cerevisiae TIM10 strain growth, BacTiter-Glo luminescence, 24 h. inhibition, % at 10 µM. 1.4% of 330,000 active;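 active means inhibition of 40% or more at the single tested concentration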;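 further: wild-type TIM10 isogenic control strain grown at permissive 25 °C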
# PfHsp90 set2 – growth inhibition of PfHsp90-expressing yeast, primary screen, antimalarial PfHsp90 inhibitor project, S. cerevisiae, BacTiter-Glo luminescence, single point, set 2 | AID 504621, 2011 | 0.32% of 310,000 active | BacTiter-Glo ATP, 48 h; yeast lacking PDR1 and PDR3 efflux regulators | inhibition, % at 9.4 µM;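 active means every replicate shows inhibition above about 80%, whatever the replicate mean, limit read from the data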;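 further: 0% = DMSO neutral controls and 100% = 20 µM radicicol positive controls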
# tim23-1 inh – growth inhibitors of tim23-1 mutant yeast, primary screen, luminescence, uHTS; S. cerevisiae tim23-1 growth, BacTiter-Glo luminescence, 24 h; inhibition, % at 20 µM; 1.3% of 330,000 active; AID 463212, 2010;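 active means growth inhibition of the mutant yeast at or above 50%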;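 further: temperature-sensitive mutant grown at 25 °C; plate controls were DMSO-treated mutant yeast for no effect and medium wells lacking yeast for full effect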
# tim23-1 confirm – tim23-1 mutant yeast growth inhibitors, confirmation, luminescence, single concentration. shares compounds with tim23-1 inh. S. cerevisiae tim23-1 growth, BacTiter-Glo luminescence, 24 h. inhibition, % at 20 µM. 83% of 4,400 active. AID 463218, 2010;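 active means inhibition above about 39% in either of two replicate wells at 20 µM, limit read from the data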;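 further: temperature-sensitive tim23-1 mutant grown at 25 °C; 0% = DMSO wells with yeast and 100% = medium wells without yeast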
# The depositor's hits bear a star; . = no result given.
SMILES,SKKanGAS inh,NALP1 yeast inh,tim10-1 inh,TIM10 inh,PfHsp90 set2,tim23-1 inh,tim23-1 confirm
CN1c2ccccc2C(C)(C)C12C=Nc1c(cc(N3CCOCC3)c3ccccc13)O2 (stereo unspecified),24,3,24,7,-25,21,.
CCN(CC)S(=O)(=O)c1cc(C(=O)OCC(=O)NC(=O)c2cccn2C)ccc1C,3,17,15,19,-12,15,.
COCCCN(C(=S)Nc1cc(Cl)cc(Cl)c1)C(C)c1ccncc1 (stereo unspecified),-2,68*,17,23,3,50*,47*
Oc1c(C(Nc2cccc(C(F)(F)F)c2)c2ccncc2)ccc2cccnc12 (stereo unspecified),60*,-7,29,18,104*,59*,56*
COc1cc(/C=C/c2ccc3cccc(O)c3n2)ccc1O,88*,-4,33,36,-17,52*,66*
COC(=O)[C@H](CC(C)C)NC(=O)c1cc2c(cn1)[nH]c1ccccc12,3,10,34,34,8,59*,63*
CC1(C)CC(=O)C(N=Nc2ccc(C(F)(F)F)cc2[N+](=O)[O-])=C(O)C1,39,25,5,4,-9,78*,78*
C[C@H]1C(c2ccc(F)cc2)=NN(c2ccccc2)[C@@H]1CO,.,.,31,16,-22,51*,30
Cc1ccccc1/C=C1\Oc2ccccc2C1=O,.,.,18,34,-35,54*,57*
O=c1cc(-c2ccccc2Cl)oc2c(NS(=O)(=O)c3cc(Cl)cc(Cl)c3O)ccc(O)c12,109*,26,4,27,.,52*,-222
O=C1OC(c2ccccc2)=N/C1=C\C=C\c1ccco1,-24,4,32,31,5,82*,81*
CCN(CC1CCCO1)C(=O)c1cc(COc2ccc(OC)cc2Cl)on1 (stereo unspecified),-4,35,13,5,-5,7,.
Cn1c2ccccc2c2cnn(CC(=O)Nc3ccc(Cl)cc3)c(=O)c21,-7,.,-84,-42,-25,-13,.
Cc1cccc(OCC(=O)O/N=C(\N)Cc2ccc([N+](=O)[O-])cc2)c1,-2,4,15,32,1,25,.
Cn1c(CS(=O)Cc2c(Cl)cccc2Cl)nnc1SCc1c(Cl)cccc1Cl (stereo unspecified),-3,35,32,35,-3,39,.
COCCCNC(=S)Nc1ccc2nc(N3CCOCC3)cc(C)c2c1,-5,-1,16,6,-15,14,.
CC(C)(O)c1cc2ccccc2c(=O)o1,.,.,7,-1,2,5,.
CN(C)S(=O)(=O)N(CC(=O)N1CCN(c2ccccc2F)CC1)c1ccccc1,7,6,14,2,14,16,.
O=C(Nc1ccc(Oc2ccsc2C(=O)O)cc1)c1ccccc1F,8,9,-11,-15,12,17,.
CCOc1ccc2nc(NC(=O)c3ccco3)sc2c1,13,18,21,40,36,55*,57*
Cc1ccc2occ(/C=N/NC(=O)c3ccccc3O)c(=O)c2c1,-3,9,22,12,14,53*,51*
CC1(C)C=Cc2c(ccc3c2OC[C@H](c2ccc(O)cc2O)C3)O1,.,.,-53,28,106*,75*,-8
Cc1ccccc1CSc1nsc(N)n1,-1,3,35,11,.,52*,50*
COc1ccc(S(=O)(=O)NCc2ccccn2)cc1,0,14,3,-1,-13,-14,.
COc1ccc(C(=O)CCC(=O)N2CCN(c3ccc(C)cc3)C(C)C2)cc1 (stereo unspecified),-11,2,27,7,14,26,.
SMILES,SKKanGAS inh,NALP1 yeast inh,tim10-1 inh,TIM10 inh,PfHsp90 set2,tim23-1 inh,tim23-1 confirm
COCCNC(=O)/C(C#N)=C/c1ccc(OCc2ccc(F)cc2)cc1,2,6,14,33,-8,56*,48*
CC1CC(NC(=O)c2c(O)nc3sccn3c2=O)CC(C)(C)C1 (stereo unspecified),50*,.,-15,-2,-63,64*,-12
CN1c2ccccc2C(=O)C(=C2SCCCS2)S1(=O)=O,-6,-8,25,38,0,53*,54*
CCOC(=O)N/N=C/c1ccc(N(CC)CC)cc1O,30,47,36,37,-8,60*,72*
COc1ccc(-c2ccnc3c(Br)c(C)nn23)cc1,.,.,32,13,-7,50*,53*
O=C(Nc1nc(-c2cccs2)c(-c2ccccc2)s1)c1ccco1,52*,-13,26,36,-26,55*,62*
Cc1[nH]c2ccccc2c1/C=N/NC(=S)NC(C)C,-7,-20,39,40,.,47,.
Nc1ccc(C(=O)Nc2ccccc2C(=O)O)cc1,7,4,16,14,.,17,.
O=C(Cn1c(SCc2ccccc2)nc2ccccc21)N1CCOCC1,-22,-10,11,4,-27,9,.
CC1=CC(C)(C)N(C(=O)CN2C(=O)CCC2=O)c2ccc(C)cc21,2,6,10,-2,8,23,.
COc1cc(C2C(C#N)=C(N)Oc3cc(C)n(CCN4CCOCC4)c(=O)c32)cc(OC)c1OC (stereo unspecified),-3,-6,-1,10,-9,2,.
COc1ccc(/C=C/C(=O)NC(=S)NCC2CCCO2)cc1 (stereo unspecified),-1,1,25,0,-31,1,.
COc1cccc(/C=N/Nc2nccnc2Cl)c1O,-9,-1,39,17,20,67*,61*
Fc1ccc(Oc2nc(-c3ccccn3)nc3ccccc23)cc1,42,6,37,15,.,50*,51*
NC(=S)NN=C1c2ccccc2-c2ccccc21,4,-7,36,40,-18,57*,46*
Nc1ccc(C(=O)Nc2nc3ccccc3s2)cc1,-1,51,3,12,25,51*,44*
COc1ccc2c(c1)OC[C@H]1[C@H]2N2C(=O)c3cc(C)ccc3NC(=O)[C@@]2(C)[C@H]1c1ccccc1,.,.,8,-5,104*,51*,58*
COc1ccc(C(=O)NCC(c2cccs2)N2CCc3ccccc32)c(OC)c1 (stereo unspecified),19,.,-5,-3,12,-5,.
Cn1c(CC(=O)Nc2ccccc2F)nnc1SCC(=O)NC1CCCC1,0,8,-24,5,-17,1,.
O=c1cc(CSc2ccc(S(=O)(=O)N3CCCCC3)cn2)nc2sccn12,5,-5,27,15,-24,66*,38
CCOc1c2ccoc2nc2c(OC)c(OC)ccc12,-1,-11,27,34,31,61*,65*

# High-throughput results deposited in PubChem BioAssay by several laboratories.
